The full list was thinned out, with hits kept by preference.
Tg IFNy HTS = T. gondii growth inhibition with IFN-gamma, primary screen, cell-based | Toxoplasma gondii growth in IFN-gamma-treated host cells; stronger effect = lower value | AID 1259416, 2018 | activity change, negative = inhibition, % (test concentration not listed) | 3.8% of 69,000 active; in the data active = activity change below about -70%, passing the limit was not always enough;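 note: host cells are HeLa cells infected with Toxoplasma gondii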
Large screens that a line does not name were inactive; ! = not active in a repeat.

Cc1cc(Cn2ccnc2-c2cc3ccc(F)cc3[nH]c2=O)on1	none
COc1cccc(CN(C)C(=O)CCc2nnc(C3(c4ccc(Cl)cc4)CCC3)o2)c1	none
O=C(c1ccc[nH]1)N1C[C@H]2CN(Cc3cccc(F)c3)C(=O)[C@@H]2C1	none
CC(Cc1cccs1)Nc1nc(-c2cccnc2)nc2c1cnn2C (stereo not given)	none
COCCN1C(=O)CCc2cc(NS(=O)(=O)c3ccc(Br)cc3)ccc21	none
Cc1ccc(NC2CCCN(C(=O)CCn3ccc(=O)[nH]c3=O)C2)cc1C (stereo not given)	none
Fc1cccc(CN(Cc2cncn2Cc2ccccc2)CC2CCCO2)c1 (stereo not given)	Tg IFNy HTS -93
COCCc1nnc(NC(=O)C2(CC3CC(c4ccc(C)cc4)=NO3)CCOCC2)s1 (stereo not given)	none
CCOc1ccc(CNC(=O)Cn2ncc3c(N4CCC(C)CC4)ncnc32)cc1OCC	none
CCC(=O)N1CCCC(C2C(=O)Nc3ccccc32)C1 (stereo not given)	none
CN(C)C(=O)CN1C(=O)CO[C@H]2CN(c3ccccn3)C[C@@H]21	none
O=C(c1ccc2c(c1)CCC(=O)N2Cc1ccccc1)N1CCN(c2ccccc2F)CC1	Tg IFNy HTS -102
COc1ccc(S(=O)(=O)N2CCC(c3n[nH]c(=O)cc3-c3cc(C)no3)CC2)cc1	none
CCN(CC)c1ncnc2c1cnn2CC(=O)NCCC(C)C	none
O=c1[nH]c2ccccc2c2oc(-c3ccccc3)nc12	none
CCOc1ccc(C2c3[nH]c4ccccc4c3CCN2C(=O)c2ccc(C)cc2)cc1 (stereo not given)	Tg IFNy HTS -95
Cc1ccc2[nH]nc(C(=O)Nc3nnc(CCOc4ccc(Cl)cc4)s3)c2c1	none
CC(C)(C(=O)NCC(F)(F)C(F)(F)F)C(=O)N[C@@H]1C(=O)Nc2ccccc2-c2ccccc21	Tg IFNy HTS -89
O=C(Cc1ccc(F)cc1)N1CCC2(CC1)COCCN(c1ncccn1)C2	none
CCS(=O)(=O)N1CCC2(CC1)CN(c1cncnc1)C(=O)CO2	none
O=C(NCc1ccccc1)c1nc2c(o1)CN(c1ncccn1)C2	none
O=C(CN1C(=O)CCc2cc(S(=O)(=O)N3CCCCC3)ccc21)N1CCN(c2ccccc2)CC1	none
Cc1cc(Br)c2c(c1)c(N=NC(N)=S)c(O)n2C	none
CN(C)C(=O)N1Cc2nc(C(=O)NCc3cccc(F)c3)oc2C1	none
Cc1cccc(-c2nc(C)c(CCNS(=O)(=O)c3ccc4ccccc4c3)s2)c1	none
O=C(NC1CCc2[nH]ncc2C1)c1cccc(CC2CCNCC2)c1 (stereo not given)	none
CC(C(=O)N1CCN(C)C2(CCN(C)CC2)C1)n1cnc2ccccc21 (stereo not given)	none
CC(Cc1ccc2c(c1)OCO2)CN1CC2C[C@@H](O)CN2C[C@H]1C (stereo not given in full)	Tg IFNy HTS -86
C=CC[C@@H]1CC=C[C@@H](C)N1C(=O)c1cc(OC)nc(OC)n1	none
COc1ccc(CN2CC3(COC(C(=O)N4CCCC4)C3)c3ccccc32)cc1 (stereo not given)	Tg IFNy HTS -79
Clc1ccccc1Cn1nnc2c(Sc3nc4ccccc4s3)ncnc21	none
Cc1cc(C(=O)N2CC[C@@H]3CN(c4ncccn4)CCO[C@H]3C2)c(C)o1	none
CCc1cccc(NC(=O)CN2C(=O)CCc3cc(S(=O)(=O)N4CCCCC4C)ccc32)c1 (stereo not given)	Tg IFNy HTS -76.8
Clc1ccccc1-c1nnc(Cc2cc(Br)sc2Br)o1	Tg IFNy HTS -90
CCN(CC)c1nc(Nc2ccc(OC)cc2)nc(Nc2ccc(OC)cc2)n1	Tg IFNy HTS -97.5
C[C@H]1CCCCO[C@H](CN(C)Cc2ccncc2)[C@@H](C)CN([C@@H](C)CO)C(=O)c2cc(NS(=O)(=O)c3ccc(Cl)cc3)ccc2O1	none
Nc1nc2c(cnn2CCc2ccccc2)c2nc(-c3ccco3)nn12	none
OC1(C(F)(F)F)CC(c2cccs2)=NO1 (stereo not given)	none
c1ccc(-c2ncn(CCc3cnn(-c4ccccc4)c3)c2-c2cnc[nH]2)cc1	none
CSc1cccc(Nc2nc(-c3nnc(-c4ccccc4)o3)nc3ccccc23)c1	none
COc1ccc(OC)c(NC(=O)CC(=O)N2CCCCCC2)c1	none
CC1CCN(S(=O)(=O)c2ccc3c(c2)CCC(=O)N3CC(=O)Nc2ccc(Cl)cc2)CC1	Tg IFNy HTS -92
CCN1CCCC1CN(Cc1cccs1)Cc1cnc(C)n1C (stereo not given)	none
O=C(Nc1cccc(F)c1)C1CC12CCN(S(=O)(=O)c1ccccc1)C2 (stereo not given)	none
O=C(Nc1nc(C23CC4CC(CC(C4)C2)C3)cs1)c1ccccc1	Tg IFNy HTS -107.0
C[C@@H]1CCCCO[C@H](CN(C)CC2CC2)[C@H](C)CN([C@H](C)CO)C(=O)c2cc(NC(=O)c3ccccc3)ccc2O1	none
O=S(=O)(NCCc1ccncc1)c1cc(C(F)(F)F)cc(C(F)(F)F)c1	none
Cc1ccc(Nc2nc3nonc3n3cnnc23)cc1Cl	Tg IFNy HTS -106
CCOC(=O)c1cc2sccc2n1Cc1ccccc1F	none
Cc1nn(Cc2nnc(SCc3c(F)cccc3Cl)n2C)c(C)c1Br	none
Nc1cc2ccccc2nc1C1CCCCC1	none
O=C(NC1CCCCCCC1)C1CC(=O)N(CCc2c[nH]c3ccc(Cl)cc23)C1 (stereo not given)	Tg IFNy HTS -92
COc1cccc(NC(=O)N2CCCC3(C2)Nc2cccnc2NC3=NC2CCCC2)c1 (stereo not given)	none
CN(Cc1ccco1)C[C@H]1OC[C@H]2CCN(C(=O)c3ccsc3)C[C@H]21	none
COc1ccc(N(C)c2ccc3ccc(C(=O)CCN4CCOCC4)cn23)cc1	none
COc1ccccc1NC(=O)C1CCN(S(=O)(=O)c2ccc3[nH]c(=O)ccc3c2)CC1	none
CN(Cc1noc(C2CCCC2)n1)C(=O)c1ccc(C#CC(C)(C)O)o1	none
CS(=O)(=O)c1cccc(C(=O)Oc2ccccc2)c1	none
CC(=O)N1CC[C@@]2(C(=O)Nc3ccccc3)CCN(S(=O)(=O)c3ccccc3)CC[C@H]12	none
CC(C)CN1C(=O)N(C)C(=O)C12CCN(Cc1cccc(-c3ccco3)c1)CC2	none
CN1C2(CCN(S(=O)(=O)C3CC3)C2)c2ccccc2S1(=O)=O (stereo not given)	none
Cc1ccc2c(n1)N(CCn1cccn1)CCN(S(C)(=O)=O)C2	none
COc1ncccc1-c1ccc(NC(=O)c2cccnc2)c(C)c1	Tg IFNy HTS -84.9
C[C@@H]1CN([C@@H](C)CO)C(=O)c2cccc(NS(C)(=O)=O)c2O[C@H]1CN(C)Cc1ccc(-c2ccccc2)cc1	none
Cc1[nH]c(/C=C2\C(=O)Nc3ccc(S(=O)(=O)N(C)c4cccc(Cl)c4)cc32)c(C)c1C(=O)N1CCN(C)CC1	none
C=CCN(CCC)C(=O)c1c(O)cccc1O	none
CC(=O)Nc1ccc(NC(=O)CN2C(=O)CCc3cc(S(=O)(=O)N4CCCCC4C)ccc32)cc1 (stereo not given)	none
Cc1csc2c(N3CCc4nnc(C5CCCO5)n4CC3)ncnc12 (stereo not given)	none
